Compound activity (PubChem)
Shown are actives, neighbours in structure and some others; about 12% of the full set was active somewhere.
Ins promoter up = insulin promoter activators in MIN6 cells, imaging, high-content screening, mouse beta cells; MIN6 insulin promoter-GFP reporter; hits give high values; actives 0.3% (n = 190,000); z-score at 5 µM;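 active means z-score above 3 at 5 µM with at least 500 cells counted in the well; inconclusive means wells under 500 cells, flagged as cytotoxic or low count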
Cl transport mod = KCC2 cotransporter modulators, thallium flux, primary screen, cell-based, HEK293 KCC2, FluoZin-2 fluorescence, MLSMR. KCC2 cells, thallium flux FluoZin-2 fluorescence. actives 2.2% (n = 190,000). Solute carrier family 12 member 5 (Homo sapiens), Q9H2X9. B-score of Tl+ flux slope (higher = more flux/activation; lower = inhibition) at 10 µM. AID 1456, 2008;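 active means thallium flux slope and its plate-corrected score both differing from the plate sample mean at a set confidence after two filtering rounds, in either direction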;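 further: slope of fluorescence scaled to starting intensity during 10 to 20 s after thallium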
Target sequence (Q9H2X9 whole entry, looked up): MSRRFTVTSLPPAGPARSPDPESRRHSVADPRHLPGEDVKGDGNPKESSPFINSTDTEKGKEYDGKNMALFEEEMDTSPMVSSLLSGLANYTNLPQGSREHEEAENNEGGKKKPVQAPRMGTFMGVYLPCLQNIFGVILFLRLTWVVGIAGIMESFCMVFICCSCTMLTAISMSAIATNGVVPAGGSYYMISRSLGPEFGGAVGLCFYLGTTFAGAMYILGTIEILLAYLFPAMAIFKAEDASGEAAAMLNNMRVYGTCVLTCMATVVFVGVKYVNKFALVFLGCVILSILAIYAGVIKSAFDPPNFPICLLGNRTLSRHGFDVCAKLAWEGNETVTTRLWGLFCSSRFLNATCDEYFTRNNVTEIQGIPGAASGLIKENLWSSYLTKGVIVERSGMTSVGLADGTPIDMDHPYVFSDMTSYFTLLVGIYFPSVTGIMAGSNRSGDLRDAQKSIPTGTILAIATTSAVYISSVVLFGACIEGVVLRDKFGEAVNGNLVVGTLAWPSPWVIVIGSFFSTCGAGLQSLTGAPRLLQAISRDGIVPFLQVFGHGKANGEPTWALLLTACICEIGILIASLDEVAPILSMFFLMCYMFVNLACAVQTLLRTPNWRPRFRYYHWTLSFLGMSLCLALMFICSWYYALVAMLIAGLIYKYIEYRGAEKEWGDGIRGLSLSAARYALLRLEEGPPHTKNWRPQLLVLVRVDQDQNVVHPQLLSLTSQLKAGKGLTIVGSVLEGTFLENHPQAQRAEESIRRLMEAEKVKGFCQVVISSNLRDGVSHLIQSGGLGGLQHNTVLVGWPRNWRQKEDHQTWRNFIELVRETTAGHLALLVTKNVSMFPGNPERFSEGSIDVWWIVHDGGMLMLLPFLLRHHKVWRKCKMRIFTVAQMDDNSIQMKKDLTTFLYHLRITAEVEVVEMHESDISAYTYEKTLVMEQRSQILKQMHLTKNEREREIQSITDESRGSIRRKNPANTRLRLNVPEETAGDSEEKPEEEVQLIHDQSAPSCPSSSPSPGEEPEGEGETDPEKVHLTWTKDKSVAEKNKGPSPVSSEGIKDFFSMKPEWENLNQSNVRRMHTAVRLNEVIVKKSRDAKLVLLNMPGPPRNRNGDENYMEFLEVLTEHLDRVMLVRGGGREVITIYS
INS promoter inh = inhibitors of insulin promoter-driven GFP, primary screen, imaging, TRM-6 cells (human fetal islet line), eGFP reporter, cell count | reporter expression induced with tamoxifen | actives 0.9% (n = 130,000) | AID 1273, 2008 | inhibition, % at 2 µM;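 active means inhibition above the mean plus 3 SD, with well images judged a real hit on visual review, cut at about 60% in these data, passing the limit was not always enough; inconclusive means inhibition over the cutoff but images rejected on review; inactive means inhibition not above the cutoff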
Lmaj promast = Leishmania major promastigote growth inhibition, primary screen; Leishmania major promastigotes, resazurin fluorescence viability; AID 1063, 2008; actives 9% (n = 200,000); inhibition, % at 10 µM; in the data active means inhibition above about 50%;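 further: promastigotes grown with compound for 44 hours at 28 °C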
ROMK primary = ROMK potassium channel modulators, primary screen, cell-based, thallium flux, MLSMR library; ATP-sensitive inward rectifier potassium channel 1 (Homo sapiens), P48048; Tet-inducible ROMK, thallium flux fluorescence; actives lie on both sides; B-score at 10 µM; actives 2% (n = 130,000); AID 1918, 2009;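 active means signal ratio slope over the read window, or its plate-corrected B-score, at least 3 SD from the plate mean, either direction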;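 further: B-score of the F/F0 ratio slope over 7 to 12 s after thallium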
WT yeast gro inh = growth inhibition of WT strain, primary screen, mitochondrial fusion inhibitor project, WT and mutant strains, chemical genetic | mitochondrial fusion phenotypic screen | inhibition, % at 10 µM | actives 2.1% (n = 190,000); in the data active means inhibition above about 58%; tested in S. cerevisiae
Lmaj promast 1uM = Leishmania major promastigote growth inhibition, confirmation, 1 µM repeat of primary hits; actives 13% (n = 1,100); inhibition, % at 1 µM; L. major promastigote growth, resazurin fluorescence, 48 h; shares compounds with Lmaj promast;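 active means inhibition above about 50% in both repeat tests, limit read from the data; inconclusive means one repeat under the set limit, the other over it; inactive means both repeats under the set limit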
Numbers without * were called inactive; ? = inconclusive; . = no result given.

SMILES	Ins promoter up	Cl transport mod	INS promoter inh	Lmaj promast	ROMK primary	WT yeast gro inh	Lmaj promast 1uM
CCN1CCCC1Cn1cnc2c([nH]c3ccc(Cl)cc32)c1=O (stereo not given)	0.26	.	3	11	.	11	.
O=C1C=C(NCCOC23CC4CC(CC(C4)C2)C3)C2(CCCCC2)O1	-0.15	-0.022	13	86*	0.083	5	20
CCOc1ccc(CCN2CN(CC)CNC2=S)cc1OCC	1.1	-0.89	-21	1	0.0076	-6	.
O=C1CC(c2ccccc2Br)c2cc3c(cc2N1)CCC3 (stereo not given)	-0.82	0.059	.	100*	-0.65	-3	88*
CC1(C)CC(=O)c2cnc(NC(=O)CCc3ccccc3)nc2C1	1.1	0.098	44	18	.	-4	.
CCn1c(C(=O)NCc2cccnc2)cc2sc(Cl)cc21	1.1	0.42	.	81*	0.34	27	2
CCOC(=O)c1cnc(-n2nc(C)cc2C)nc1Nc1ccc(N(C)C)cc1	?	0.058	6	91*	.	14	10
Cc1ccc(-n2c(SCC(=O)NCCN3C(=O)CSC3=O)nnc2-c2cccc(C)c2)cc1	-0.24	.	-62	3	2.2	4	.
Cc1cc(C)n(S(=O)(=O)c2cc(C(=O)O)c(Cl)cc2Cl)n1	-0.24	-0.34	38	-3	0.028	.	.
COc1ccc(CCNC(=O)C(C)SCc2ccccc2)cc1 (stereo not given)	1.2	-1.2	.	-5	0.41	0	.
C(=N\Nc1nc2ccccc2[nH]1)/c1ccccc1	.	-0.15	.	47	-0.37	3	.
N/C(=N\O)c1ccc([N+](=O)[O-])s1	-0.02	.	.	.	.	.	.
Cc1nc2ccccc2cc1C(=O)N/N=C/c1ccco1	0.09	1.7	-19	70*	0.18	-10	-4
c1ccc(-n2nnnc2Oc2cccc3cccnc23)cc1	0.52	0.29	45	63*	.	-16	-12
Fc1ccc(-c2cc(-c3nnc4n3CCCCC4)c3ccccc3n2)cc1	-0.47	-0.61	-86	52*	.	-8	-12
O=C(Nc1nccs1)C1CCN(S(=O)(=O)c2cccs2)CC1	-0.9	-0.36	-11	15	0.56	-8	.
O=C(Nc1nccs1)c1cccc(NC(=O)c2ccco2)c1	-1.3	0.0066	.	97*	.	-5	.
CC1(C)CN(c2ccccc2)N(C(=O)c2ccc(C#N)cc2)C1=O	.	.	-29	54*	.	-14	-16
CN1C(=O)c2ccccc2Sc2ccc(NC(=O)NC3CC3)cc21	0.7	-0.081	-9	-6	0.29	12	.
O=C(NCc1ccc(N2CCCC2=O)cc1)c1cn(CCc2ccccc2)nn1	0.28	0.65	.	56*	-0.77	8	19
OC(COCC1COc2ccccc2O1)CN1CCc2ccccc2C1 (stereo not given)	0.44	-0.033	-55	99*	.	3	2
Cc1cccc2cc(-c3ccccc3)c(-c3ccccc3)c[n+]12	?	0.58	3	100*	.	72*	30
C[C@H](NC(=O)NC1CCCc2ccccc21)C(=O)O (stereo not given in full)	0.09	0.28	3	-8	.	25	.
Cc1ccc(NC(=O)C(C)N2C(=O)c3ccccc3C2=O)nc1 (stereo not given)	0.31	2.7	.	-3	0.36	-4	.
N#Cc1sc2nc(-c3cccs3)cc(-c3ccc(F)cc3)c2c1N	-0.13	-0.91	.	-2	-0.85	-5	.
SMILES	Ins promoter up	Cl transport mod	INS promoter inh	Lmaj promast	ROMK primary	WT yeast gro inh	Lmaj promast 1uM
Cc1cc(C)n(S(=O)(=O)/C=C/c2ccccc2)n1	.	-0.49	-7	98*	.	13	-2
CCOC(=O)c1c(-c2cccs2)csc1NC(=O)CN1CCOCC1	0.69	-1.4	-33	4	.	15	.
Cc1nn(-c2ccccn2)c2c1C(=O)C(Br)CC2 (stereo not given)	-0.03	-0.82	-13	100*	-0.28	-9	85*
CNc1nc(SC)nc(N2CCOCC2)n1	0.11	0.87	-81	0	-0.83	-5	.
CCCOc1cc(CC(=O)NCc2ccco2)ccc1OC	-0.44	-0.74	23	2	.	-3	.
CS(=O)(=O)N1CCCC(C(=O)NCCc2ccc(Cl)cc2)C1 (stereo not given)	1.5	.	.	-3	-0.19	-3	.
CCN(C(=O)c1ccc2c(Cl)c3c(nc2c1)CCC3)c1cccc(C)c1	0.35	-1.4	-50	28	-0.11	42	.
O=C(Nc1ccc2c(c1)OCO2)C1CCCN1C(=O)OCc1ccccc1 (stereo not given)	-0.97	-0.012	-33	-2	.	5	.
O=C1NCC(c2ccccc2)C1C(=O)N/N=C\c1ccc(-c2ccc(Cl)c(Cl)c2)o1 (stereo not given)	0.25	0.15	22	59*	.	4	-11
O=C(COC(=O)[C@H](Cc1ccccc1)N1C(=O)c2ccccc2C1=O)Nc1ccc2c(c1)OCO2	-0.8	-0.25	-9	99*	0.046	31	-11
Cc1ccc(CNC(=O)c2cn(C3CCCCC3)c(=O)c3c2c2ccccc2n3C)o1	0.14	.	-3	53*	-2.4	-1	-20
COc1cccc(NC(=O)Cn2c(CCC(=O)O)ccc2-c2ccc(C)cc2)c1	0.17	-0.46	.	4	-0.75	7	.
Nc1nn(S(=O)(=O)c2ccccc2)cc1-c1ccc([N+](=O)[O-])cc1	0.56	-0.26	19	99*	-1.4	-13	6
Cc1sc2nc(CN(Cc3cccs3)C(=O)NC3CCCCC3)[nH]c(=O)c2c1C	-0.51	-1.6	-19	53*	.	66*	2
C/C(=C\c1ccccc1)CN1CCC(C(=O)N2CCCCC2)CC1	-0.08	0.057	-62	-4	0.37	-1	.
c1ccc(CN2CCN(C3=Nc4cccc5cccc3c45)CC2)cc1	0.48	-0.6	-35	98*	-2.5	2	46
CCOC(=O)C1CCCN(c2ccc(NC(=O)c3snc4c(=O)[nH]cnc34)cc2)C1 (stereo not given)	0.21	0.029	-71	76*	0.092	-10	14
Cc1ccc(CN(C(=O)c2csnn2)C(C(=O)NC2CCCC2)c2ccc(C)o2)cc1 (stereo not given)	0.82	-0.37	-55	6	.	2	.
CCOC(=O)c1ccc(N2C(=O)CC(C(=O)OC)=C2C)cc1	0.31	-0.76	12	86*	0.87	-19	-7
CCCn1nnnc1NCc1cccn1C	0.5	.	.	-4	.	6	.
